Experimental findings from PubChem BioAssay (Tox21) are described below.

A short description of experiment [1]: qHTS assay to identify aromatase inhibitors - cell viability counter screen (AID 743084).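 Also: cells stimulated with testosterone during compound exposure; nearly all actives have a fitted effect of over 55% in size.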 Also: potency is read from the fitted curve at half-maximal effect.
For experiment [2], the target named is Aryl hydrocarbon receptor (Homo sapiens) (UniProt P35869). Nature of the experiment: qHTS assay to identify small molecule that activate the aryl hydrocarbon receptor (AhR) signaling pathway (AID 743085).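 Also: HG2L7.5c1 human HepG2 liver cells with stably integrated DRE-driven firefly reporter; series mostly up to about 70 µM; nearly all actives have a fitted effect of over 15% in size.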 A digest of the protocol: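 Stably transfected human liver carcinoma cells (HG2L7.5c1; 20 DRE-firefly luciferase) were incubated 5 h, dosed, and kept 24 h at 37C. Agonism was scored from increased luciferase luminescence.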
Aryl hydrocarbon receptor (Homo sapiens), sequence (P35869 whole entry, looked up): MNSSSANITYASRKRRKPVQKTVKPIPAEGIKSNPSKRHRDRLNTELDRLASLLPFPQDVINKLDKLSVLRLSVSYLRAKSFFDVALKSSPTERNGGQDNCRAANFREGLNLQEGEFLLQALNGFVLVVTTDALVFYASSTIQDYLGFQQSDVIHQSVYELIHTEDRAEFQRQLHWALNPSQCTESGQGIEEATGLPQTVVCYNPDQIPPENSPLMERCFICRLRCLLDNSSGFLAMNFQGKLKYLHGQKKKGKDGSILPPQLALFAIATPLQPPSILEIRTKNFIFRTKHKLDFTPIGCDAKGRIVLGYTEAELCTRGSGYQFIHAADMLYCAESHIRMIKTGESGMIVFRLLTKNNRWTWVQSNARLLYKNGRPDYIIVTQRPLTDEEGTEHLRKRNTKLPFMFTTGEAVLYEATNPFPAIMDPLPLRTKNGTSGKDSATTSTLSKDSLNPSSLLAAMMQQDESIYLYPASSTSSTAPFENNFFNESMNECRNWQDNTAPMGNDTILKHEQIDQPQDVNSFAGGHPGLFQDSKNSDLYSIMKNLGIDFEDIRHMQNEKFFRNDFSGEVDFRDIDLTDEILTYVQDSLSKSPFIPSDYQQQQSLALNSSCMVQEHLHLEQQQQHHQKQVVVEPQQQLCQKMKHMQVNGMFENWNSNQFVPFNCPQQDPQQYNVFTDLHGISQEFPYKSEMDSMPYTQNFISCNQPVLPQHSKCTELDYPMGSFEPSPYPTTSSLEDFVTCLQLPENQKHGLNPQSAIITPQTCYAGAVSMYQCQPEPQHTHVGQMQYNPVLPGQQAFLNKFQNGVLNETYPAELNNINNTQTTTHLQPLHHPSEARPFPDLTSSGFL
For orientation: In qHTS, concentration-response curves come from the screen itself.

A short description of experiment [3]: qHTS assay to identify small molecule that activate the aryl hydrocarbon receptor (AhR) signaling pathway - cell viability counter screen (AID 743086). Also: nearly all actives have a fitted effect of over 45% in size. Also: potency is read from the fitted curve at half-maximal effect. A digest of the protocol:
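HepG2-AhR-luc (HG2L7.5c1) cells, 4000/well, treated 24 h at 37 C with compound; viability measured as CellTiter-Fluor fluorescence after 30 min in the same wells as the luciferase read.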

Experiment [4] has as its target Peroxisome proliferator-activated receptor gamma (Homo sapiens) (UniProt P37231). Nature of the experiment: qHTS assay to identify small molecule agonists of the peroxisome proliferator-activated receptor gamma (PPARg) signaling pathway (AID 743094; active = well fitted activation curve with a large enough effect in the signal ratio in the repeat runs, not every such curve was filed as active; the % refers to the signal ratio). A digest of the protocol:
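GeneBLAzer PPARg UAS-bla HEK293H cells carrying a stably integrated beta-lactamase reporter were pre-incubated 5 h at 37C, then exposed to compounds in DMSO for 17 h at 37C; LiveBLAzer B/G FRET substrate was added for 1 h at room temperature and fluorescence read.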

For experiment [5] the target is unchanged. Kind of experiment: qHTS assay to identify small molecule antagonists of the peroxisome proliferator-activated receptor gamma (PPARg) signaling pathway (AID 743191; calls by dose curve; also: series mostly up to about 63 µM; nearly all actives have a fitted effect of over 30% in size). A digest of the protocol: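 GeneBLAzer PPARg UAS-bla HEK293H cells, 5 h post-plating, exposed to compounds 17 h at 37C. LiveBLAzer B/G FRET substrate added for 1 h at room temperature; beta-lactamase reporter read by fluorescence intensity.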

Experiment [6] can be described thus: qHTS assay to identify small molecule antagonists of the peroxisome proliferator-activated receptor gamma (PPARg) signaling pathway - cell viability counter screen (AID 743194). Also: nearly all actives have a fitted effect of over 55% in size. A digest of the protocol: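 Cytotoxicity counter screen in PPARg-bla HEK293H cells, same wells as reporter assay. Compounds plus 50 nM rosiglitazone (final) for 17 h at 37 C, then viability read by CellTiter-Glo luminescence.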

A short description of experiment [7]: qHTS assay for small molecule agonists of the antioxidant response element (ARE) signaling pathway (AID 743202; active = well fitted activation curve with a large enough effect in the signal ratio in the repeat runs, not every such curve was filed as active; the % refers to the signal ratio). A digest of the protocol:
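Agonist mode reporter screen: HepG2 cells with ARE-controlled beta-lactamase are incubated with test compounds for 16 h at 37 C, and beta-lactamase activity is measured as fluorescence of cleaved B/G FRET substrate.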

A short description of experiment [8]: qHTS assay for small molecule agonists of the antioxidant response element (ARE) signaling pathway - cell viability counter screen (AID 743203; calls by dose curve; also: nearly all actives have a fitted effect of over 55% in size). A digest of the protocol:
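CellSensor ARE-bla HepG2 cells, 2,000 per well, rested 5 hrs at 37C/5% CO2, then exposed to compound in DMSO for 16 hrs; viability read as CellTiter-Glo luminescence after 30 min at room temperature, in the reporter wells.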

The nature of experiment [9]: qHTS assay for small molecule activators of the heat shock response signaling pathway - cell viability counter screen (AID 743209). Also: nearly all actives have a fitted effect of over 50% in size. A digest of the protocol: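 CellSensor HSE-bla HeLa cells, plated overnight at 37 C/5% CO2, were exposed to compounds in DMSO for 5 h at 37 C. Viability was then read in the same wells by CellTiter-Glo luminescence after 30 min at room temperature.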

Experiment [10] in a line: qHTS assay for small molecule activators of the heat shock response signaling pathway (AID 743210; active = well fitted activation curve with a large enough effect in the signal ratio in the repeat runs, with a control signal flat, not every such curve was filed as active; the % refers to the signal ratio;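 also: HeLa cells with beta-lactamase reporter driven by heat shock elements; series mostly up to about 63 µM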). A digest of the protocol: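 Quantitative high-throughput format using an engineered HeLa line in which heat shock response elements drive beta-lactamase; after 5 h with compound, cells received a B/G FRET substrate and fluorescence was read.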
The nature of experiment [11]: qHTS assay to identify small molecule agonists of the peroxisome proliferator-activated receptor delta (PPARd) signaling pathway - cell viability counter screen (AID 743211). Also: nearly all actives have a fitted effect of over 55% in size. A digest of the protocol:
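In the same wells used for beta-lactamase reporter measurement, cytotoxicity is scored by CellTiter-Glo. HEK293H PPARd-bla cells receive compound for 17 h at 37C following a 5 h settling period.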

The target of experiment [12] is Peroxisome proliferator-activated receptor delta (Homo sapiens) (UniProt Q03181). Nature of the experiment: qHTS assay to identify small molecule agonists of the peroxisome proliferator-activated receptor delta (PPARd) signaling pathway (AID 743212; calls by dose curve). A digest of the protocol:
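Quantitative high-throughput agonist screen in a HEK293H beta-lactamase reporter line under UAS control. Compounds in DMSO, at 37 C. Fluorescence read after 2 h with FRET substrate at room temperature.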

The target is the same in experiment [13]. Kind of experiment: qHTS assay to identify small molecule antagonists of the peroxisome proliferator-activated receptor delta (PPARd) signaling pathway (AID 743215; active = well fitted inhibition curve with a large enough effect in the signal ratio in the repeat runs, not every such curve was filed as active; the % refers to the signal ratio;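 also: cells stimulated with agonist L165041 at 300 nM final during compound exposure; series mostly up to about 62 µM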). A digest of the protocol: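 PPARd UAS-bla HEK293H cells were pre-incubated 5 h at 37 C, then given test compounds in DMSO plus agonist L165041 (300 nM final). After 17 h at 37 C, beta-lactamase FRET substrate was added; fluorescence read after 2 h at room temperature.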

Experiment [14] deals with Bile acid receptor (Homo sapiens) (UniProt Q96RI1). Kind of experiment: qHTS assay to identify small molecule antagonists of the farnesoid-X-receptor (FXR) signaling pathway (AID 743217; active = well fitted inhibition curve with a large enough effect in the signal ratio in the repeat runs, not every such curve was filed as active; the % refers to the signal ratio). A digest of the protocol:
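FXR-UAS-bla HEK 293T cells pre-incubated 5 h at 37 °C, then exposed to compounds with chenodeoxycholic acid (50 uM final) for 16 h at 37 °C. Beta-lactamase reporter read by LiveBLAzer B/G FRET substrate fluorescence after 2 h at room temperature.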

Experiment [15] in a line: qHTS assay to identify small molecule agonists of the farnesoid-X-receptor (FXR) signaling pathway - cell viability counter screen (AID 743218). Also: nearly all actives have a fitted effect of over 45% in size. A digest of the protocol: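 FXR-UAS-bla HEK 293T cells, plated 5 h at 37 C, were exposed to compounds for 16 h at 37 C. CellTiter-Glo was then added to the same wells as the bla readout; luminescence read after 30 min at room temperature.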

In experiment [16] the target is Bile acid receptor (Homo sapiens) (UniProt Q96RI1). Nature of the experiment: qHTS assay to identify small molecule agonists of the farnesoid-X-receptor (FXR) signaling pathway (AID 743220; active = well fitted activation curve with a large enough effect in the signal ratio in the repeat runs, not every such curve was filed as active; the % refers to the signal ratio). A digest of the protocol: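 Beta-lactamase reporter under UAS control in GeneBLAzer FXR HEK 293T cells (5000/well) measured with LiveBLAzer FRET substrate after 2 h at room temperature. Compound exposure lasted 16 h at 37C.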
Bile acid receptor (Homo sapiens), sequence (Q96RI1 whole entry, looked up): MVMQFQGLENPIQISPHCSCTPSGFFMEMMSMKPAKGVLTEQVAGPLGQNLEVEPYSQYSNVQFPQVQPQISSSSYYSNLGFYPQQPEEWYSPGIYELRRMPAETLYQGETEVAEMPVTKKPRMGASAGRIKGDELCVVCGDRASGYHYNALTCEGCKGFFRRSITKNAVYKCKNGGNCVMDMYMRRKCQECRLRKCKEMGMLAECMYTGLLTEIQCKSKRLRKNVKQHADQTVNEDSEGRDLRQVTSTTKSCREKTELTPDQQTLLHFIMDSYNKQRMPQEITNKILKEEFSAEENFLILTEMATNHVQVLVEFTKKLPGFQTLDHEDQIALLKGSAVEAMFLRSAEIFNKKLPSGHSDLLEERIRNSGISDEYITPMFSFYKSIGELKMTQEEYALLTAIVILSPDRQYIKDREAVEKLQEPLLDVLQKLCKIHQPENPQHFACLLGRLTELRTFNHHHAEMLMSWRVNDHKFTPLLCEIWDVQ

Experiment [17] can be described thus: qHTS assay to identify small molecule antagonists of the farnesoid-X-receptor (FXR) signaling pathway - cell viability counter screen (AID 743221; active = well fitted cell-killing curve with a large enough effect in the repeat runs, not every such curve was filed as active; also: nearly all actives have a fitted effect of over 50% in size). A digest of the protocol:
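Here viability was scored by luminescence after CellTiter-Glo addition to wells already read for beta-lactamase. Prior treatment: compound plus CDCA (50 uM final), 16 h, 37 C, HEK 293T FXR-bla cells.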

Experiment [18] concerns the target Vitamin D3 receptor (Homo sapiens) (UniProt P11473). Kind of experiment: qHTS assay to identify small molecule agonists of the vitamin D receptor (VDR) signaling pathway (AID 743222; calls by dose curve). A digest of the protocol: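 VDR-bla cells were plated 4 h at 37C/5% CO2, then exposed to compounds in DMSO for 16 h. After LiveBLAzer B/G FRET substrate addition and 2 h at room temperature, beta-lactamase reporter fluorescence was read.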

The nature of experiment [19]: qHTS assay to identify small molecule antagonists of the peroxisome proliferator-activated receptor delta (PPARd) signaling pathway - cell viability counter screen (AID 743213). Also: nearly all actives have a fitted effect of over 50% in size. A digest of the protocol:
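Cytotoxicity counter screen: CellTiter-Glo luminescence read 30 min after addition, in the same wells as the reporter assay. There, PPARd UAS-bla HEK293H cells (3000/well) were treated 17 h at 37 C with compound and 300 nM L165041.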

The target in experiment [20] is Vitamin D3 receptor (Homo sapiens) (UniProt P11473). Nature of the experiment: qHTS assay to identify small molecule antagonists of the vitamin D receptor (VDR) signaling pathway (AID 743223; active = well fitted inhibition curve with a large enough effect in the signal ratio in the repeat runs, not every such curve was filed as active; the % refers to the signal ratio). A digest of the protocol: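 Inhibition of agonist-driven VDR signalling is scored in VDR-bla cells: 3 nM final 1alpha,25-dihydroxyvitamin D3 plus compound, 16 h at 37C, then beta-lactamase detection by FRET substrate fluorescence after 2 h.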
Vitamin D3 receptor (Homo sapiens), sequence (P11473 whole entry, looked up): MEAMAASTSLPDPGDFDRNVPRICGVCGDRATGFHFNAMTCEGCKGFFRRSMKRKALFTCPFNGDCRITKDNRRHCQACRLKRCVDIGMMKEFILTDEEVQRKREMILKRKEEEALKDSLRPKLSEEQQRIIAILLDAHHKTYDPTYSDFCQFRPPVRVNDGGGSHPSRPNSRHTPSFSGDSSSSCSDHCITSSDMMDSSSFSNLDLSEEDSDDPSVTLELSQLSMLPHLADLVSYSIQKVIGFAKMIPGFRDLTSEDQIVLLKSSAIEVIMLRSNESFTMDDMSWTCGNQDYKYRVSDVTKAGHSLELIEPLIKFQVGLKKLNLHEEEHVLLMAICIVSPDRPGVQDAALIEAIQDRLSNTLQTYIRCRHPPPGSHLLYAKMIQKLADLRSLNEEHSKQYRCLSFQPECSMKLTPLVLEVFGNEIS

Inconclusive results are not listed. A number with no mark means an inactive call. Activity calls are given as the source filed them. Unless noted, calls follow the shape of the dose curve; as a rule, active = well fitted curve in the direction sought with a large enough effect in the repeat runs; inconclusive = weak or mixed curves; inactive = no such curve, though single readings can be large; an effect the other way counts as inactive or inconclusive.

Peroxisome proliferator-activated receptor delta (Homo sapiens), sequence (Q03181 whole entry, looked up): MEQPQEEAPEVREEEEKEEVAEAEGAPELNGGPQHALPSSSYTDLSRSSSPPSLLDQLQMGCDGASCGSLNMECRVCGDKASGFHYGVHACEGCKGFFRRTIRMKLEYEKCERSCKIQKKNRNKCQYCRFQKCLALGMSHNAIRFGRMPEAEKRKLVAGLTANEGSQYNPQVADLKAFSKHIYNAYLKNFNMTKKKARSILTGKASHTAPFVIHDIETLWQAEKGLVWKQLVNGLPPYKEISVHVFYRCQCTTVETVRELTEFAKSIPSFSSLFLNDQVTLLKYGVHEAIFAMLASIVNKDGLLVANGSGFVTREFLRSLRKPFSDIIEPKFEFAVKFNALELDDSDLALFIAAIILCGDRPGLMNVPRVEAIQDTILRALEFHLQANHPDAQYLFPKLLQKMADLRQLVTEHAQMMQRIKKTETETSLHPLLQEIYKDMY
Peroxisome proliferator-activated receptor gamma (Homo sapiens), sequence (P37231 whole entry, looked up): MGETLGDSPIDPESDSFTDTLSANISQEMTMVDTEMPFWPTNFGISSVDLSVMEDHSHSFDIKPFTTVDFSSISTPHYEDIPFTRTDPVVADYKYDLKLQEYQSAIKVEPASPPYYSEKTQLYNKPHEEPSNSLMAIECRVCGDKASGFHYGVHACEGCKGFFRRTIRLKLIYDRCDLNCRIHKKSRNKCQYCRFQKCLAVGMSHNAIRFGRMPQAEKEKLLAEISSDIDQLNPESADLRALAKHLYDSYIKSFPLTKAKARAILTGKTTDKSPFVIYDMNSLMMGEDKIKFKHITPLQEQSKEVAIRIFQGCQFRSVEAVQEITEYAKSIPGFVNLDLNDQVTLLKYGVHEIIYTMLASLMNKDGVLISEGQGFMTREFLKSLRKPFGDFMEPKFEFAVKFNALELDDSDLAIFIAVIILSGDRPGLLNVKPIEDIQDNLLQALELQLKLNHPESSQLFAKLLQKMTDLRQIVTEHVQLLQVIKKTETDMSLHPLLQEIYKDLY

`CN1C(C)(C)CCCC1(C)C`: the Potency entry in [1], in [2], in experiment [3], in experiment [5], in experiment [7] and in experiment [14] was “inactive” throughout. Also, the Potency entry in experiment [15] and in experiment [16] was “inactive” throughout. In addition, the outcome in experiment [4], in [6], in experiment [8], in experiment [9], in experiment [10] and in experiment [11] was inactive. The outcome in [12], in experiment [13], in experiment [17] and in experiment [18] was inactive.

Turning to `Nc1ccc([N+](=O)[O-])c(N)c1`, the Potency in experiment [1] and in experiment [3] was 33.5 µM (active) throughout. In addition, the Potency result in [2], in experiment [5] and in experiment [7] was “inactive” throughout. Besides, the result in experiment [4], in experiment [6], in [8], in experiment [9], in experiment [10] and in experiment [11] was inactive. For the same compound, the outcome in experiment [12], in experiment [19], in experiment [13], in experiment [17], in experiment [18] and in [20] was inactive.

On to `NCCS`, for which the Potency result in experiment [1], in experiment [2], in [3], in experiment [5], in experiment [7] and in experiment [14] was “inactive” in each case. Also, in experiment [15], the Potency entry was “inactive”. Also, the compound was classed as inactive in [4], in experiment [6], in experiment [8], in experiment [9], in [10] and in [11]. For the same compound, the outcome in [12], in experiment [19], in experiment [13], in experiment [17] and in [20] was inactive.

For the compound `COP(=O)(OC)OC(c1ccc(Cl)cc1)P(=O)(OC)OC` (stereo unspecified), the Potency result in experiment [1], in experiment [2], in experiment [3], in experiment [5], in [7] and in [15] was “inactive” throughout. For the same compound, the call in [4], in experiment [6], in [8], in experiment [9], in experiment [11] and in experiment [19] was inactive. Besides, the compound was called inactive in [13], in experiment [17], in experiment [18] and in experiment [20].

In the case of `C=Cc1ccccn1`, the Potency result in experiment [1], in experiment [2], in [3], in experiment [5], in experiment [7] and in experiment [15] was “inactive” throughout. The compound was called inactive in experiment [4], in [6], in experiment [8], in experiment [9], in [11] and in experiment [12]. The call in [19], in experiment [13], in experiment [17], in experiment [18] and in [20] was inactive.

With `O=S(=O)(O)c1ccc2cc(O)c(S(=O)(=O)O)cc2c1`, the Potency result in experiment [1], in [2], in [3], in [5], in [7] and in experiment [15] was “inactive” each time. Further, the compound was classed as inactive in [4], in experiment [6], in experiment [8], in [9], in [10] and in experiment [11]. Also, the call in experiment [13], in experiment [17], in [18] and in experiment [20] was inactive.

Regarding `CC(COC(C)(C)C)OCCCO` (stereo unspecified), the Potency entry in experiment [1], in [2], in experiment [3], in experiment [5], in [7] and in experiment [14] was “inactive” in each case. Further, the Potency result in experiment [15] and in experiment [16] was “inactive” in each case. For the same compound, the compound was classed as inactive in experiment [4], in experiment [6], in experiment [8], in [9], in [10] and in experiment [11]. The result in experiment [19], in [17], in experiment [18] and in experiment [20] was inactive.

On to `CCCCC(CC)COCCO` (stereo unspecified), for which the Potency result in experiment [1], in experiment [2], in [3], in [5] and in experiment [7] was “inactive” each time. In addition, the compound was classed as inactive in experiment [4], in experiment [6], in experiment [8], in [9], in experiment [10] and in [11]. Further, the compound was called inactive in [13], in experiment [17] and in [20].

As for `CCOCCOCCOCC`, the Potency result in experiment [1], in [2], in experiment [3], in experiment [5], in experiment [7] and in [15] was “inactive” throughout. The outcome in [4], in [6], in experiment [8], in [9], in experiment [10] and in experiment [11] was inactive. Moreover, the call in experiment [12], in [19], in [17], in experiment [18] and in experiment [20] was inactive.
